Where “and” joins values, the source holds several entries; their conditions need not be identical. Equal entries are not always repeated. Inconclusive results are not listed. Some structures have more than one record in an assay (separate samples or runs), and their calls can disagree. Calls of active or inactive are those of the source. Unless noted, calls come from the whole dose curve; as a rule, active = well fitted curve in the direction sought with a large enough effect in the repeat runs; inconclusive = weak or mixed curves; inactive = no such curve, though single readings can be large; an effect the other way counts as inactive or inconclusive.

Among the data in PubChem BioAssay (Tox21) are Potency values, retold here.

Assay [1] can be described thus: Human pregnane X receptor (PXR) small molecule agonists, qHTS cell viability counter screen (AID 1346977). Note: nearly all actives have a fitted effect of over 50% in size. Note: potency is the fitted concentration of half-maximal effect. An outline of the steps: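 PXR-Luc HepG2 cells (2,000/well, 5% charcoal-stripped FBS) preincubated 5 hr, then exposed to compounds 24 hr at 37 C. Viability read in the same wells by CellTiter-Fluor fluorescence, reagent added at 23 hr, 1 hr incubation.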
In general terms: In qHTS, concentration-response curves come from the screen itself.

Assay [2] can be described thus: Caspase-3/7 induction in HepG2 cells by small molecules, qHTS assay (AID 1346978). Note: nearly all actives have a fitted effect of over 15% in size. Note: potency is the fitted concentration of half-maximal effect. An outline of the steps: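 Wild-type HepG2 cells, 2,000/well, settled 5 hr at 37 C and 5% CO2, then compound-treated for 17 hr; caspase-3/7 activity read by luminescent Caspase-Glo 3/7 after 30 min at room temperature.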
Assay [3] can be described thus: Caspase-3/7 induction in CHO-K1 cells by small molecules, qHTS cell viability counter screen (AID 1346979). Note: nearly all actives have a fitted effect of over 35% in size. Note: potency is the fitted concentration of half-maximal effect. The method in brief:
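Wild-type CHO-K1 cells (1,500/well) treated with compound after 5 h plating; after 16 h at 37C, viability read as CellTiter-Fluor fluorescence following 1 h reagent incubation, in the same wells as the caspase read.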

Assay [4] in a line: Caspase-3/7 induction in HepG2 cells by small molecules, qHTS cell viability counter screen (AID 1346981). Note: nearly all actives have a fitted effect of over 30% in size. Note: potency is the fitted concentration of half-maximal effect. An outline of the steps: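 In this quantitative HTS counter screen, compounds delivered in DMSO were left on unmodified HepG2 cells for 16 hr at 37 C. Viability was then determined fluorometrically with CellTiter-Fluor, in parallel with caspase-3/7 induction in the same wells.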

Assay [5] deals with Nuclear receptor subfamily 1 group I member 2 (Homo sapiens) (UniProt O75469). Put plainly: Human pregnane X receptor (PXR) small molecule agonists, qHTS assay (AID 1346982). Note: nearly all actives have a fitted effect of over 35% in size. Note: potency is the fitted concentration of half-maximal effect. An outline of the steps: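 Reporter HepG2 cells expressing PXR-Luc are cultured in charcoal-stripped FBS (5%), treated with compounds for 24 hr at 37 C, and assayed by ONE-Glo luminescence after 30 min at room temperature.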

The target of assay [6] is Acetylcholinesterase (Homo sapiens) (UniProt P22303). The assay can be described thus: Acetylcholinesterase (AChE) small molecule antagonists: colormetric cell-based qHTS assay (AID 1347395; calls by dose curve; note: nearly all actives have a fitted effect of over 30% in size). An outline of the steps: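 SH-SY5Y cells attached overnight, exposed to compound 30 min at 37 C, then given DTNB/acetylthiocholine; after 90 min at 37 C, colorimetric thiocholine read gives cellular AChE activity.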

For assay [7] the target is unchanged. The assay can be described thus: Acetylcholinesterase (AChE) small molecule antagonists: fluorescence cell-based qHTS assay (AID 1347398; calls by dose curve; note: nearly all actives have a fitted effect of over 50% in size). The conditions noted are these: Potency: AChE activity. The method in brief: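 Cells (SH-SY5Y) attached overnight, were dosed with compound or DMSO vehicle for 30 min at 37 C, and then incubated 40 min at room temperature with acetylthiocholine and Thiolite Green; green fluorescence indexed AChE activity.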

Assay [8] shares this target. Put plainly: Acetylcholinesterase (AChE) small molecule antagonists: enzyme-based qHTS assay with human liver microsomes (AID 1347399; calls by dose curve; note: nearly all actives have a fitted effect of over 60% in size; note: potency is the fitted concentration of half-maximal effect). The following applies: Potency: qHTS inhibition. An outline of the steps:
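Recombinant human AChE (50 mU/mL in the enzyme mix) and human liver microsomes (0.25 mg/mL final) were preincubated with compound and NADPH (0.25 mg/mL final) for 30 min at 37 C. Acetylthiocholine/DTNB was then added; thiocholine was read colorimetrically after 10 min at room temperature.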

In assay [9] the target is Cytochrome P450 2D6 (Homo sapiens) (UniProt P10635). The assay can be described thus: Cytochrome P450 Family 2 Subfamily D Member 6 (CYP2D6) small molecule antagonists: luciferase reporter qHTS assay (AID 1671196). Note: nearly all actives have a fitted effect of over 50% in size. Note: potency is the fitted concentration of half-maximal effect. An outline of the steps:
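Test chemicals meet CYP2D6 plus proluciferin substrate (10 min, RT); NADPH regenerating solution then drives turnover for 1 h. Detection reagent halts the reaction; luminescence measured after 20 min.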
(A reporter such as luciferase makes a cellular process visible.)

Assay [10] has as its target Cytochrome P450 2C19 (Homo sapiens) (UniProt P33261). Put plainly: Cytochrome P450 Family 2 Subfamily C Member 19 (CYP2C19) small molecule antagonists: luciferase reporter qHTS assay (AID 1671197). Note: nearly all actives have a fitted effect of over 65% in size. Note: potency is the fitted concentration of half-maximal effect. An outline of the steps: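 Luminescent readout of CYP2C19 activity: luciferin product detected 20 min after adding detection reagent. Before that, compound and enzyme-substrate mix preincubated 10 min at room temperature; NADPH-regenerating system started a 1 h, 37C reaction. Ketoconazole as positive control.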

In assay [11] the target is Cytochrome P450 2C9 (Homo sapiens) (UniProt P11712). Put plainly: Cytochrome P450 Family 2 Subfamily C Member 9 (CYP2C9) small molecule antagonists: luciferase reporter qHTS assay (AID 1671198). Note: potency is the fitted concentration of half-maximal effect; nearly all actives have a fitted effect of over 50% in size. An outline of the steps:
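P450-Glo proluciferin substrate with CYP2C9 enzyme; 10 min RT preincubation, then NADPH regeneration 1 h at 37C; luciferin detection reagent 20 min RT, luminescence in relative luminescence units.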

The target in assay [12] is Cytochrome P450 1A2 (Homo sapiens) (UniProt P05177). Put plainly: Cytochrome P450 Family 1 Subfamily A Member 2 (CYP1A2) small molecule antagonists: luciferase reporter qHTS assay (AID 1671199). Note: nearly all actives have a fitted effect of over 50% in size. Note: potency is the fitted concentration of half-maximal effect. An outline of the steps: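 Steps: enzyme-substrate mix dispensed; test compounds and furafylline control pinned in; 10 min room temperature; NADPH regeneration solution added, 1 h; reaction stopped with luciferin detection reagent; luminescence read after 20 min.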

The target in assay [13] is Voltage-gated inwardly rectifying potassium channel KCNH2 (Homo sapiens) (UniProt Q12809). Put plainly: Human Ether-a-go-go-Related Gene (hERG) channel small molecule antagonists: fluorescence cell-based qHTS assay (AID 1671200). Note: nearly all actives have a fitted effect of over 50% in size. Note: potency is the fitted concentration of half-maximal effect. The method in brief:
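hERG-U2OS cells plated overnight at 37 C, loaded with FluxOR II dye 1 h at RT in dark; after 10 min, thallium stimulus added. Fluorescence (480/540 nm) read kinetically for 2 min at 1 s intervals.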
(Block of hERG is tested as a sign of cardiac risk.)

Assay [14] in a line: Caspase-3/7 induction in CHO-K1 cells by small molecules, qHTS assay (AID 1346980). Note: nearly all actives have a fitted effect of over 15% in size. An outline of the steps:
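Wild-type CHO-K1 cells exposed to compounds for 17hr at 37 C, 5% CO2. Caspase-3/7 activity then measured by Caspase-Glo 3/7 luminescence after 30min at room temperature.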

For assay [15], the target named is Acetylcholinesterase (Homo sapiens) (UniProt P22303). Put plainly: Acetylcholinesterase (AChE) small molecule antagonists: enzyme-based qHTS assay (AID 1347397; calls by dose curve; note: nearly all actives have a fitted effect of over 55% in size). The following applies: Potency: AChE enzyme activity inhibition. The method in brief:
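In this quantitative HTS, compounds from the Tox21 10K collection were preincubated 30 min at ambient temperature with recombinant human AChE dispensed at 50 mU/mL. Hydrolysis of acetylthiocholine was then followed for 10 min by DTNB colour development.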

The target of assay [16] is Cytochrome P450 3A4 (Homo sapiens) (UniProt P08684). The assay can be described thus: Cytochrome P450 Family 3 Subfamily A Member 4 (CYP3A4) small molecule antagonists: luciferase reporter qHTS assay (AID 1671201). Note: nearly all actives have a fitted effect of over 50% in size. Note: potency is the fitted concentration of half-maximal effect. The method in brief:
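P450-Glo CYP3A4 luminescent assay: compounds preincubated 10 min at room temperature with enzyme and proluciferin substrate, NADPH regeneration added, 1 h room-temperature reaction, stopped with luciferin detection reagent; luminescence read after 20 min. Ketoconazole positive control.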

Sequence of Voltage-gated inwardly rectifying potassium channel KCNH2 (Homo sapiens) (Q12809 whole entry, looked up): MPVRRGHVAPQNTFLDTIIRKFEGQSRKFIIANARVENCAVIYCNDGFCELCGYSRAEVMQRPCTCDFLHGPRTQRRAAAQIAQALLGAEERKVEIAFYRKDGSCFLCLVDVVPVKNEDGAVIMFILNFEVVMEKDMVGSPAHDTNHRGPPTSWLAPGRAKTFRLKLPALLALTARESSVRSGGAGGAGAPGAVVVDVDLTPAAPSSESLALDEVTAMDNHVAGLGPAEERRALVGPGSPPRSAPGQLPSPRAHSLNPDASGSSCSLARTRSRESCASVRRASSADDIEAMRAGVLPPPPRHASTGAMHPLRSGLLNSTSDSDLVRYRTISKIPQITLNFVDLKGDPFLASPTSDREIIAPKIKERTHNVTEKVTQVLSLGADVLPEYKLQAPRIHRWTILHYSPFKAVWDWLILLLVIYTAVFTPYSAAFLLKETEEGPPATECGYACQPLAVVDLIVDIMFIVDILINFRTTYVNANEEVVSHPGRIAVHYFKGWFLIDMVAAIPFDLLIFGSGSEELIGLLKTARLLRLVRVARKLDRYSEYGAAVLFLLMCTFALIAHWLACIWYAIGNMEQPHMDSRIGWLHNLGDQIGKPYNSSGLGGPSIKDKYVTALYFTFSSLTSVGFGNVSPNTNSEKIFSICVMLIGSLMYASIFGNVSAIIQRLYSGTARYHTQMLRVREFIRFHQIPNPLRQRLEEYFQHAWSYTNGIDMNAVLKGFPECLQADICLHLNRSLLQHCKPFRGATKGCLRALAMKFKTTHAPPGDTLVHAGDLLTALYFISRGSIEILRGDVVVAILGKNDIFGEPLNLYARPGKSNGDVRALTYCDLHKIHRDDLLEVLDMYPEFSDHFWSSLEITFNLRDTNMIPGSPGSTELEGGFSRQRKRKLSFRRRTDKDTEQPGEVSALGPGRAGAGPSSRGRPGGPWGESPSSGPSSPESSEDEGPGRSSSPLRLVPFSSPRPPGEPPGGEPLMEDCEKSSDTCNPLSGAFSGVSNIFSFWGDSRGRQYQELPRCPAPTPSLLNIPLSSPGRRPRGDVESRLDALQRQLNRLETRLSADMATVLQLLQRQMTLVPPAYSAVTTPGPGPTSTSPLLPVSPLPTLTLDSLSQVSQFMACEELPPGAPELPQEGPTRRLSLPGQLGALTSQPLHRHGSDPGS
Sequence of Cytochrome P450 3A4 (Homo sapiens) (P08684 whole entry, looked up): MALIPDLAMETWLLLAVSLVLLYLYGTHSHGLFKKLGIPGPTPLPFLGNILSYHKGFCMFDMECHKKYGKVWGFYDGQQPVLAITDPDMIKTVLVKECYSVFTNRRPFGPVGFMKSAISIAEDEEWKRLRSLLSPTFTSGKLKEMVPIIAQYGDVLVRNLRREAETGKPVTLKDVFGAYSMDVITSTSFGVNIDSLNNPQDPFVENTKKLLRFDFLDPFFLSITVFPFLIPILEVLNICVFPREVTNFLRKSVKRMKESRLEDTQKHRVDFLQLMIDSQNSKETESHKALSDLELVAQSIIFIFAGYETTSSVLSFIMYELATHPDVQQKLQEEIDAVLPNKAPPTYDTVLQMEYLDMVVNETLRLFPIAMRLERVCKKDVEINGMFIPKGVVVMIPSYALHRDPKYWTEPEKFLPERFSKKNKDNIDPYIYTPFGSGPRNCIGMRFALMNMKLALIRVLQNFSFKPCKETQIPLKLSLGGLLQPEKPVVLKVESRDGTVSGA
Sequence of Acetylcholinesterase (Homo sapiens) (P22303 whole entry, looked up): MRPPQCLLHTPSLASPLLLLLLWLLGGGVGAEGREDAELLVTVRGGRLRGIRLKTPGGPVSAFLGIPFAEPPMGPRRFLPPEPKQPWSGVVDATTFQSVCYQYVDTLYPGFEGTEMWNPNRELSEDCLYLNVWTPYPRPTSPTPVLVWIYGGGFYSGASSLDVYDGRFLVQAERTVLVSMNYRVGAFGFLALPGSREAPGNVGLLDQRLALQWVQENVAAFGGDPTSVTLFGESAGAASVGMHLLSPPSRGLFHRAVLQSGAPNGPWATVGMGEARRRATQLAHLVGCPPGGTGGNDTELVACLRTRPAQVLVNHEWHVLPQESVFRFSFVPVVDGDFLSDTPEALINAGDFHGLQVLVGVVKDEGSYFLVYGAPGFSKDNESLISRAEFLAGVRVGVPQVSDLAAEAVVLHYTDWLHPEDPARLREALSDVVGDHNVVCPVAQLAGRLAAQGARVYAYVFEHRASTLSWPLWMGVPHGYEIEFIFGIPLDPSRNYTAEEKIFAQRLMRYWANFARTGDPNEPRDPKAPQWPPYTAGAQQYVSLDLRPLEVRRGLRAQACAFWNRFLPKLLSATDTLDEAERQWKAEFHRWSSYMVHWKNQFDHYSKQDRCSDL
Sequence of Nuclear receptor subfamily 1 group I member 2 (Homo sapiens) (O75469 whole entry, looked up): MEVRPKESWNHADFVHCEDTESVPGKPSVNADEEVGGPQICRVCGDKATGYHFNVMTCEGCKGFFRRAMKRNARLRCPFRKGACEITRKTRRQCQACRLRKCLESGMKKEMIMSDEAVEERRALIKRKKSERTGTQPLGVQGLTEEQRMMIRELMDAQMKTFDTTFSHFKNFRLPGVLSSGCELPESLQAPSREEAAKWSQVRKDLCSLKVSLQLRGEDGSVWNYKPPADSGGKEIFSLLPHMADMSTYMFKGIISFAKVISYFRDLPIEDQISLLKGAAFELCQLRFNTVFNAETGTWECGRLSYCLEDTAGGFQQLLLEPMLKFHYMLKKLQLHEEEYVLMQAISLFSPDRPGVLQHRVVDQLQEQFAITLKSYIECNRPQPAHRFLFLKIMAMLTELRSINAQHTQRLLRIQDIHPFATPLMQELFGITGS
Sequence of Cytochrome P450 1A2 (Homo sapiens) (P05177 whole entry, looked up): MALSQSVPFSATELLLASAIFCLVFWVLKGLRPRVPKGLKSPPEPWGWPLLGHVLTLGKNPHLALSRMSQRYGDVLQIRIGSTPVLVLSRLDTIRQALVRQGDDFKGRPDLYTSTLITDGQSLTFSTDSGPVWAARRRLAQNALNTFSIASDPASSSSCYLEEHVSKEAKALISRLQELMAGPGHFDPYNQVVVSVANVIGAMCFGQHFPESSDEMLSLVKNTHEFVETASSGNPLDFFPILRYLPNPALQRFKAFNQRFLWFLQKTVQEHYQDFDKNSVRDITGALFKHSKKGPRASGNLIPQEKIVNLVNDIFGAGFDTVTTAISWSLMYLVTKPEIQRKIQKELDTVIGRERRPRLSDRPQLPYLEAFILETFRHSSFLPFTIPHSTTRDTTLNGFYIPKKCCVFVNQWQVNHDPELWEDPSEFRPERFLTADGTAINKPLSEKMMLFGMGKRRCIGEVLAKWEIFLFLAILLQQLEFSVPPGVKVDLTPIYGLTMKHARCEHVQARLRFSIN
Sequence of Cytochrome P450 2C9 (Homo sapiens) (P11712 whole entry, looked up): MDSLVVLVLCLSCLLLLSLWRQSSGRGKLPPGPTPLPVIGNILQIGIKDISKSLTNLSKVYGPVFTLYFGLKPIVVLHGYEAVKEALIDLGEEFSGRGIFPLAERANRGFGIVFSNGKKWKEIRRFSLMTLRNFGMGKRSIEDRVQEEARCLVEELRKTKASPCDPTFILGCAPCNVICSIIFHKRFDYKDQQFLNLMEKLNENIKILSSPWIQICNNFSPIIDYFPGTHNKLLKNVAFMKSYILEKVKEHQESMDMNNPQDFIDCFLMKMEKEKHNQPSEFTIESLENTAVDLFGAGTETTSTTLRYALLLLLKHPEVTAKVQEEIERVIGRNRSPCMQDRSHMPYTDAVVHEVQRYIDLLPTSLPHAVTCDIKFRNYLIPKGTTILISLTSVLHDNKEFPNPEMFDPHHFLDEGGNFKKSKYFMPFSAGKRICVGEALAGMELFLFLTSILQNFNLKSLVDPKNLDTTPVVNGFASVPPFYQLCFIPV
Sequence of Cytochrome P450 2D6 (Homo sapiens) (P10635 whole entry, looked up): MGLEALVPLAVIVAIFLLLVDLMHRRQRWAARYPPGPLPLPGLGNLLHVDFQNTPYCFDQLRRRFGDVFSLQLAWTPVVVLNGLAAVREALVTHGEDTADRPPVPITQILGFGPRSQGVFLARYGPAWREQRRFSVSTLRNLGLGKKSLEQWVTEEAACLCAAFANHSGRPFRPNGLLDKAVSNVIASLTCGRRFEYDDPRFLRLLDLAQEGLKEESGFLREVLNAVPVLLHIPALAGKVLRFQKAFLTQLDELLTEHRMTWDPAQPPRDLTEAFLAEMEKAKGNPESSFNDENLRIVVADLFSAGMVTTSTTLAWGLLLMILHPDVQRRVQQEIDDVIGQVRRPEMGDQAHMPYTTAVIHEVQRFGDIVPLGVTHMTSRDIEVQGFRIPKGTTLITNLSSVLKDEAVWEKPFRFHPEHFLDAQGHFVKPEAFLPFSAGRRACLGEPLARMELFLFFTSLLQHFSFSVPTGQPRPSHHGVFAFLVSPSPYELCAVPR
Sequence of Cytochrome P450 2C19 (Homo sapiens) (P33261 whole entry, looked up): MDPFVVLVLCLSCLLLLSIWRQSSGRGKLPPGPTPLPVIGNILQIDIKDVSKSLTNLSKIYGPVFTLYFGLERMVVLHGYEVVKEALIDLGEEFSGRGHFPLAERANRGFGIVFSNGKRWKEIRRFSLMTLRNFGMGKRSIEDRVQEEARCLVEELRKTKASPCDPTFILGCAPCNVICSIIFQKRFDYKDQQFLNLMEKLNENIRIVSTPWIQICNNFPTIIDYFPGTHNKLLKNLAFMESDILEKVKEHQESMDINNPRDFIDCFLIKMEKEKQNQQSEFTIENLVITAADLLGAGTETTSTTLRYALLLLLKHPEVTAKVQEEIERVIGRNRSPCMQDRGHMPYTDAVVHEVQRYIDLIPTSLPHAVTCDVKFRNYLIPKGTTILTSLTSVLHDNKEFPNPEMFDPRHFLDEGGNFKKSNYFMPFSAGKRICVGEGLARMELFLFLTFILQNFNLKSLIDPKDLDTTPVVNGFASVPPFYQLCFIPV

On to `CCCCCCCCCc1ccc(O)cc1`, for which the Potency was 61.1 µM (active) in assay [1]; 61.8 µM (active) and 27.3 µM (active) in assay [2]; 61.8 µM (active) and 54.5 µM (active) in [3]; 43.3 µM (active) in assay [4]; 61.8 µM (active) and 61.1 µM (active) in assay [5]; 6.39 µM (active) and 10 µM (active) in assay [10]. Also, the Potency in assay [11] is 20.2 µM (active) and 31.7 µM (active); in assay [12], “inactive and 39.9 µM (active)”. In addition, the Potency result in assay [6], in assay [7], in assay [8], in [9] and in [13] was “inactive” throughout.

With `N#Cc1cccnc1`, the Potency result in assay [1], in assay [2], in assay [3], in [14], in assay [4] and in [5] was “inactive” each time. Moreover, the Potency result in assay [6], in assay [15], in assay [7], in assay [8], in [9] and in [12] was “inactive” throughout. Besides, the Potency result in assay [13] and in assay [16] was “inactive” each time. Further, the Potency in assay [10] was 38.8 µM (active) and inactive.

Consider `CCOP(=S)(OCC)SCn1c(=O)oc2cc(Cl)ccc21`, for which the Potency entry in [1], in assay [2], in assay [14], in [4], in assay [15] and in assay [7] was “inactive” each time. The Potency in assay [3] is 73.6 µM (active); in [5] it was 32.9 µM (active) and 34.4 µM (active); in assay [8], 8.55 µM (active) and 3.99 µM (active); in [9], 13.5 µM (active) and 25.2 µM (active); in assay [10] it was 76.2 nM (active) and 89.4 nM (active); in assay [11], 1.08 µM (active) and 1.12 µM (active). Further, the Potency in [12] is 2.7 µM (active) and 3.99 µM (active); in assay [13], 23.5 µM (active); in [16], 241 nM (active) and 317 nM (active).

On to `Cl`, for which the Potency result in [1], in assay [2], in assay [3], in [14], in assay [4] and in assay [13] was “inactive” in each case.

For the compound `CCCCOC(=O)COC(=O)c1ccccc1C(=O)OCCCC`, the Potency entry in [1], in assay [2], in [3], in assay [14], in assay [4] and in assay [5] was “inactive” each time. Besides, the Potency result in assay [6], in assay [15], in assay [7] and in [8] was “inactive” throughout. Besides, the Potency was 7.93 µM (active) and 11.2 µM (active) in [10]; 6.3 µM (active) and 7.1 µM (active) in assay [11]; 11.2 µM (active) and 20 µM (active) in [12]; 22.3 µM (active) and 35.6 µM (active) in assay [16].

With `CCCCC(C#N)(Cn1cncn1)c1ccc(Cl)cc1` (configuration not stated), the Potency result in [1], in assay [2], in assay [3], in assay [14], in assay [4] and in assay [6] was “inactive” throughout. Besides, the Potency entry in [15], in assay [7], in assay [8] and in assay [13] was “inactive” each time. The Potency in assay [5] was 30.5 µM (active) and inactive; in assay [10], 794 nM (active) and 633 nM (active); in [11], 28.2 µM (active) and 25.2 µM (active); in assay [16], 158 nM (active) and 224 nM (active).

For the compound `CC(C)(c1ccccc1)c1ccc(O)cc1`, the Potency result in assay [1], in [14], in assay [4], in assay [6], in [15] and in assay [7] was “inactive” throughout. Further, the Potency result in assay [8], in assay [9], in assay [10], in assay [12], in [13] and in [16] was “inactive” throughout. For the same compound, the Potency is 60.6 µM (active) in assay [2]; 27.1 µM (active) and 19.3 µM (active) in [5]; 11.2 µM (active) and 12.6 µM (active) in assay [11].
